High-throughput results from PubChem.
D2 ag-1 – agonists of human D2 dopamine receptor (beta-arrestin); activation, % (no concentration beside the values); 360,000 compounds, 0.084% hits; P14416; AID 624465; DiscoveRx PathHunter D2 beta-arrestin, luminescence, 90 min; 100% = 57 uM dopamine signal; in the data active means activation above about 40%; inconclusive means between about 15% and that limit
Target sequence (P14416 whole entry, looked up): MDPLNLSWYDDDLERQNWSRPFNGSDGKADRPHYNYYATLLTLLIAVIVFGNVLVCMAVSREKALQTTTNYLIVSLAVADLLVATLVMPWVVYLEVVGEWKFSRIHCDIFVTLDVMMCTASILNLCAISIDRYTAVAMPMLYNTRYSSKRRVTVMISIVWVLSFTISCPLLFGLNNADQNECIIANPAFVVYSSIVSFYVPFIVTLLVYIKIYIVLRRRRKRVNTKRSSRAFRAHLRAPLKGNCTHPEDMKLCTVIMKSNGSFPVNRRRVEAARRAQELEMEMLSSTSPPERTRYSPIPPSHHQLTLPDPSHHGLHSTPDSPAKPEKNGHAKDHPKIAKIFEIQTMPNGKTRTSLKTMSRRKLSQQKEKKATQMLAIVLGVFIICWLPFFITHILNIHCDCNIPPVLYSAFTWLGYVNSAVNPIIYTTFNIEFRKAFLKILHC
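Agonist mode: compounds alone added to overnight-plated D2 PathHunter cells for 90 min at 37 C, with 57 uM final dopamine (EC100) defining full response. Beta-arrestin recruitment detected by chemiluminescent reagent, read after 1 h at ambient temperature.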
D2 PAM-1 – D2 dopamine receptor (human) potentiation; 340,000 compounds, 0.34% hits; potentiation, % at 10 µM; HEK293 T-REx D2, calcium flux, EC20 dopamine potentiation; AID 485347; P14416;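 active means potentiation over 3 SD above the plate norm, cut at about 30% in these data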
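Using a no-wash calcium dye in inducible, force-coupled HEK293 Trex cells expressing D2, we tracked fluorescence each second for 180 s after compound, then for 180 s after EC20 dopamine to detect augmented signalling.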
D2 PAM-2 – potentiates the human D2 dopamine receptor allosterically | AID 624464 | potentiation, % (test concentration not listed) | P14416 | 360,000 compounds, 0.23% hits | DiscoveRx D2 beta-arrestin cells, luminescence, 90 min; 100% = 57 uM dopamine signal; in the data active means potentiation above about 50%; inconclusive means mostly about 30% to 49%
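D2 cells co-treated with compound plus 50 nM dopamine (EC20) for 90 min at 37 deg C to detect potentiation. Beta-arrestin recruitment was read as enzyme-fragment luminescence after 1 h at ambient temperature. Full response was set by 57 uM dopamine.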
D2 antagonist – D2 dopamine receptor (human) antagonism; inhibition, % at 10 µM; AID 485344; P14416; HEK293 TREx D2 cells, calcium flux, dopamine EC80; 340,000 compounds, 2% hits; in the data active means inhibition above about 30%; inactive means below that, where a call was filed
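Tetracycline-induced HEK293 T-REx cells expressing D2 force-coupled to calcium signalling were dye-loaded, exposed to compound for 180 s, then challenged with an EC80 of dopamine; calcium flux was followed kinetically for a further 180 s.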
D2 ag-2 – D2 dopamine receptor (human) agonism | P14416 | HEK293 T-REx D2 cells, calcium flux agonist mode | activation, % at 2 µM | 340,000 compounds, 0.53% hits | AID 485358;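 active means activation over 3 SD above normal in the single-dose calcium agonist read, cut at about 30% in these data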
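Agonism scored from kinetic calcium signal (1 read/sec, 180 s) following compound pin transfer, after a 10 s baseline. Cells: HEK293 Trex line expressing inducible D2 receptor coupled to calcium, dye-loaded after overnight culture at 30 C.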
A number is an active result; - = inactive; ? = inconclusive; . = no result given; ! = a repeat was not active. An excerpt weighted towards active compounds, which were near 2.4% of everything screened.

SMILES	D2 ag-1	D2 PAM-1	D2 PAM-2	D2 antagonist	D2 ag-2
COc1ccc(S(=O)(=O)NC(C)C(=O)N2CCCC2)cc1C (stereo not drawn)	-	-	-	32.4	-
CCOc1ccccc1-c1noc(CCCC(=O)Nc2cccc(C(F)(F)F)c2)n1	.	-	.	.	.
Cc1ccc(S(=O)(=O)N2CCN=C2SCc2ccc(Cl)c(Cl)c2)cc1	-	-	-	30	-
Cc1ccccc1CSc1nnnn1-c1ccc(C(N)=O)cc1	-	-	-	-	-
COc1ccc(-c2nc(C)c(CCNC(=O)c3cccc(C)c3)s2)cc1OC	.	.	.	.	-
CON(C)c1nc(Oc2ccc(=O)[nH]n2)nc(N(C)C)n1	-	45	-	-	-
Cc1nn(Cc2ccc(Cl)cc2)c(C)c1NC(=O)c1cc(-c2ccco2)on1	-	-	-	-	-
CSCCC(NC(=O)c1ccc(Cl)cc1)C(=O)OCC(=O)N1CCCC1=O (stereo not drawn)	-	-	-	-	-
Cc1cc(-n2ccnc(NCCc3ccc(S(N)(=O)=O)cc3)c2=O)ccc1Br	.	-	.	.	-
COc1ccc(CC(=O)Nc2ccccc2C(=O)N2CCOCC2)cc1	-	-	-	43.5	-
COc1ccc(NC(=O)Cn2c(=O)nc(-c3ccccc3)c3ccccc32)cc1OC	.	-	.	.	-
O=C(NNC1=Nc2ccccc2SC1)c1cccc([N+](=O)[O-])c1	-	-	-	71	-
CCC(C)NC(=O)c1ccc2c(c1)N=C(C)c1cc(C)ccc1S2 (stereo not drawn)	.	-	.	.	-
CCCCCn1c(=O)[nH]c2cc(C(=O)N3CCN(Cc4ccc5c(c4)OCO5)CC3)ccc2c1=O	-	-	-	-	38
Cc1ccc(-c2[nH]c(-c3ccc(Cl)cc3)nc2SCC(=O)NCC2CCCO2)cc1 (stereo not drawn)	-	-	-	60.9	-
COc1ccc(Cc2nnc(NC(=O)c3cccs3)s2)cc1OC	-	40	-	-	-
Cc1cc(C)cc(NS(=O)(=O)c2ccc(-c3cc(C)no3)cc2)c1	.	.	.	.	-
COc1ccc(NC(=O)COC(=O)c2cc(OC)c(OC)cc2NC(=O)c2ccco2)cc1OC	-	-	-	58	-
Cc1ccc(C(=O)Nn2cnnc2)cc1	-	-	-	-	-
O=C(c1ccc(NS(=O)(=O)c2ccc(F)cc2)cc1)N1CCC1	-	-	-	42	-
CC(C)N(C(=O)CSc1nc2ccccc2n1Cc1ccccc1)C(C)C	-	36.0	-	-	-
O=C(CSc1ccccc1)NNC(=O)c1ccncc1	-	-	-	57	-
COc1ccc(CNC(=O)CN(C(=O)c2snc(C(N)=O)c2N)c2ccc(OC)c(OC)c2)cc1	-	-	-	31	-
CC(C)c1ccc(Nc2c(-c3ccccn3)nc3ccccn23)cc1	.	-	.	.	-
COc1cc(O)c(C(CC(=O)N2CCCC(C)C2)c2ccc(N(C)C)cc2)c(OC)c1 (stereo not drawn)	-	-	-	31.3	-
SMILES	D2 ag-1	D2 PAM-1	D2 PAM-2	D2 antagonist	D2 ag-2
CC1Cc2cc(S(=O)(=O)NCc3ccc(N(C)C)cc3)ccc2N1C(=O)C1CCC1 (stereo not drawn)	.	-	.	.	-
Cc1ccc(S(=O)(=O)Nc2ccc3c(c2)c(C(=O)OC(C)C)c(C)n3S(=O)(=O)c2ccc(C)cc2)cc1	.	.	.	.	-
Cc1ccc(-c2cc3c(N4CCN(c5cc(C)ccc5C)CC4)nccn3n2)cc1	.	-	.	.	-
Cc1ccc(NC(=O)Cn2nnc(C(=O)NCc3ccco3)c2N)cc1	-	-	-	-	-
CC(=O)Nc1ccc(C(=O)COC(=O)c2c(C)noc2C)c(F)c1	-	-	-	-	-
CCOC(=O)N1CCC(=NNC(=O)Cn2ccc(C(F)(F)F)n2)CC1	-	33	-	-	-
CN1/C(=C\C=C2/SC(=S)N(CC(=O)O)C2=O)C(C)(C)c2ccccc21	-	-	-	-	97.0
CCc1ccc(NC(=O)N2CCN(Cc3nc4ccc(C)cc4o3)CC2)cc1	.	-	.	.	-
O=C1CC(c2ccc(Cl)cc2)CC(O)=C1C=NCCN1CCNCC1 (stereo not drawn)	.	-	.	53	-
O=C(CC1(O)C(=O)N(CCc2ccccc2)c2ccc(Br)cc21)c1ccccc1O (stereo not drawn)	.	-	.	.	-
CC1CCCCN1S(=O)(=O)c1cccc2nonc12 (stereo not drawn)	-	-	-	-	-
COc1ccc(NC(=O)Nc2nnc([C@H]3C[C@H](O)[C@@H](CO)O3)s2)cc1	-	.	-	.	.
O=C(NCCc1nc2ccccc2n1Cc1ccc(Cl)cc1Cl)c1ccco1	.	-	.	.	-
COc1ccc(C(=O)Nc2nnc(Cc3ccc(OC)c(OC)c3)s2)c(OC)c1	-	-	-	-	-
COc1cccc(OCC(=O)Nc2ccc(OC)c(OC)c2)c1	-	32	-	-	-
Cc1ccc(NC(=O)CSCc2c(C)noc2C)cc1C	-	-	-	-	-
Cc1ccc(N2CC(C(=O)Nc3ccc4c(c3)OCO4)CC2=O)cc1C (stereo not drawn)	-	31.4	-	-	-
CC(=O)Oc1ccccc1N(C(C)=O)S(=O)(=O)c1ccc2ccccc2c1	-	-	-	-	-
Cc1cc2ccccc2n1CCNC(=O)c1cc(C(F)(F)F)cc(C(F)(F)F)c1	.	-	.	.	-
COc1cc(OC)c(NC(=O)C(C)n2c(=O)cc(-c3ccccc3)c3c(C)nn(C)c32)cc1Cl (stereo not drawn)	.	-	.	.	.
CCCCCCSc1ccc(-c2nc3ccc(C)cn3c2NCc2ccccc2)cc1	-	-	-	34	-
CCOC(=O)c1[nH]c2ccccc2c1NC(=S)Nc1ccccc1	?	-	-	-	-
CCOC(=O)N=S(N)(=O)c1ccc(Cl)cc1 (stereo not drawn)	-	30.9	-	-	-
CC1CCCN(C(=O)CSc2nnc(-c3ccc(S(=O)(=O)N4CCOCC4)cc3)n2C)C1 (stereo not drawn)	-	-	-	-	-
Cn1nccc1NC(=O)Nc1ccccc1	-	-	-	-	-
CC1(C(=O)Nc2ccc(Cl)cc2)Cc2c(-c3cccc(C(F)(F)F)c3)ccnc2O1 (stereo not drawn)	-	.	-	.	.
O=C(C[n+]1cccc(CNC(=O)c2ccc(OC(F)F)cc2)c1)Nc1cc(C(F)(F)F)ccc1Cl	-	-	-	63	-
CC(=O)c1cccc(NC(=O)c2noc3c2CCCC3)c1	.	-	.	.	-
C[C@H]1O[C@@H](O[C@H]2CC[C@@]3(C)C(CC[C@]4(C)C3C=C[C@]35OC[C@@]6(CCC(C)(C)C[C@H]63)[C@@H](O)C[C@]54C)[C@]2(C)CO)[C@H](O)[C@@H](O[C@@H]2O[C@H](CO)[C@@H](O)[C@H](O)[C@H]2O)[C@H]1O (stereo partly drawn)	-	.	-	.	.
Cc1noc(C)c1CSc1nc2ccccc2n1CCc1ccccc1	-	35.5	-	-	-
